Records with an inconclusive call do not appear. Where a call stands in place of a potency, no number is given. Active and inactive are the calls of the source. Calls follow the shape of the dose curve; as a rule, active = well fitted activation curve with a large enough effect; inconclusive = small, poorly fitted or top-dose-only effect; inactive = flat fitted curve, though single readings scatter.
Potency is read from the fitted curve at half-maximal effect.

Chain of D(1A) dopamine receptor (Homo sapiens) (P21728 whole entry, looked up): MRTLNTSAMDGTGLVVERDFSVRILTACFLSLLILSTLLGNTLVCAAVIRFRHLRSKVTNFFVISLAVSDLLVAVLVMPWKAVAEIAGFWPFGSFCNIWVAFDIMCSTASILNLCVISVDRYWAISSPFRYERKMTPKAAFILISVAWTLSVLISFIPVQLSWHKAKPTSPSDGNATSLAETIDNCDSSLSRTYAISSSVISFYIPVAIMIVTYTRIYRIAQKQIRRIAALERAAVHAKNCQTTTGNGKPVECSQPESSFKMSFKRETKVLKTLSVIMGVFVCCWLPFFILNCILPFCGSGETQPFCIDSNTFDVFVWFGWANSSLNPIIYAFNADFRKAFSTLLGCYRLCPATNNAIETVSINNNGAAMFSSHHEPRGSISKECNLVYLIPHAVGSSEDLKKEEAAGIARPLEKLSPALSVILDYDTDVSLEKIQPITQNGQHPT

The target of this test is D(1A) dopamine receptor (Homo sapiens) (UniProt P21728). Kind of test: HTS Assay for Allosteric Agonists of the Human D1 Dopamine Receptor: Primary Screen for Agonists (AID 488981). To be noted: Inducible HEK293 T-REx D1 cells, calcium-flux fluorescence, 180 s kinetic; series mostly up to 41.8 µM. The text has this:
Dopamine receptors (DARs) are involved in the etiology and/or therapy of a number of neuropsychiatric and endocrine disorders. For instance, all receptor-based antiparkinsonian drugs work via stimulating the […] DAR subtype whereas all FDA-approved antipsychotic agents are antagonists of this receptor. […] There are three different types of allosteric modulators that we are seeking, two of which will stimulate or augment receptor signaling, allosteric agonists and potentiators, while the third, allosteric antagonists, will attenuate receptor signaling. The present primary screening assay measures compound agonism by tracking calcium flux in a […], inducible Hek293 Trex D1 cell line.
Freshly passaged cells are plated in 1536 well black, clear bottom plates at a density of 4000 cells/well in 3 ul of complete media containing 1x tetracycline inducer. After an overnight incubation at 30 C in 5% CO2, cells are loaded with 2 ul of the no wash Calcium Assay Kit (ABD Bioquest) and incubated at room temperature for 30 to 90 minutes. A 10 cycle (1 second/cycle) baseline measurement is taken and then the FDSS online 1536 pintool delivers 23 nl of compound library (as well as dopamine controls) to the plate. The plate is measured for kinetically at 1 cycle/sec for 180 seconds and is considered to be the agonist portion of the assay (eg, compounds which activate a positive calcium response during this portion are flagged as potential agonists). Following the 180 second read, 1 ul of an EC20 of dopamine is delivered by an onboard pipette head. Measurements are taken kinetically for an additional 180 seconds.
Turning to `NCCCCN`, the Potency result is “inactive”.

Consider `NC1(C(=O)O)CC1`, for which the Potency result is “inactive”.

Regarding `COc1ccccc1N1CCN(CCCCNC(=O)c2ccc3ccccc3c2)CC1`, the Potency entry was “inactive”.

Regarding `O=c1cc(-c2ccccc2)[nH]c2nc(Cl)ccc12`, the Potency result is “inactive”.

For the compound `Nc1ncnc2c1nc(Br)n2C1OC2COP(=O)(O)O[C@@H]2C1O` (stereo not given in full), the Potency entry was “inactive”.

In the case of `CC(C)NCC(O)COc1ccc(CC(N)=O)cc1` (stereo not given), the Potency result was “inactive”.

Consider `COc1cc(C(O)CO)ccc1O` (stereo not given), for which the Potency result was “inactive”.

As for `Cc1ccc([N+](=O)[O-])cc1S(=O)(=O)N(C)C`, the Potency result was “inactive”.

With `O=C(N[C@@H](Cc1ccccc1)C(=O)CCl)OCc1ccccc1`, the Potency result is “inactive”.

In the case of `O=C(O)CCC/C=C\C[C@@H]1[C@@H](/C=C/[C@H](O)C2Cc3ccccc3C2)[C@@H](F)C[C@@H]1O`, the Potency entry is “inactive”.

Take `N[C@H](C(=O)O)c1cc(O)cc(O)c1`: the Potency result is “inactive”.

Turning to `N[C@H](C(=O)O)[C@H]1C[C@@H]1C(=O)O`, the Potency entry was “inactive”.

In the case of `Nc1ccc2c3c(cccc13)C(=O)NC2=O`, the Potency was 11.2 µM (active).

For the compound `CCC(=O)N1CCN(C(=O)c2ccccc2)CC1`, the Potency entry is “inactive”.

For the compound `S=C(S)N1CCCC1`, the Potency result is “inactive”.

`COc1cc(C(O)C(=O)O)ccc1O` (stereo not given): the Potency entry is “inactive”.

For the compound `Cc1nc2n(c(=O)c1CCN1CCC(c3noc4cc(F)ccc34)CC1)CCCC2O` (stereo not given), the Potency entry is “inactive”.

On to `Nc1ncnc2c1nc(Sc1ccc(Cl)cc1)n2[C@H]1OC2COP(=O)(O)O[C@@H]2C1O` (stereo not given in full), for which the Potency result is “inactive”.

For the compound `CNCCNS(=O)(=O)c1cccc2cnccc12`, the Potency entry was “inactive”.

Consider `O=C(O)C1CN(CCCP(=O)(O)O)CCN1` (stereo not given), for which the Potency result is “inactive”.

Take `O=c1[nH]c(=O)c2nc3ccccc3nc2[nH]1`: the Potency result is “inactive”.

In the case of `[Li+]`, the Potency result was “inactive”.

Regarding `CCCCCCCCCCCCCCC[C@H](O)[C@H](N)CO`, the Potency entry was “inactive”.

For the compound `COc1cc(CNC(=O)CCCCCCC(C)C)ccc1O`, the Potency entry is “inactive”.

In the case of `Nn1nnc2ccccc21`, the Potency entry was “inactive”.

Take `CCCn1c(=O)c2[nH]c(-c3ccc(S(=O)(=O)O)cc3)nc2n(CCC)c1=O`: the Potency result was “inactive”.

As to `N[C@H](C(=O)O)[C@H](O)C(=O)O`, the Potency result was “inactive”.

Consider `N[C@H]1CONC1=O`, for which the Potency result is “inactive”.

As to `COc1ccc2c(c1)CCC1C2CC[C@@]2(C)C1CC[C@@H]2NCCCCCCN1C(=O)C=CC1=O` (stereo not given in full), the Potency entry is “inactive”.

Consider `CCCCOc1cc(CC2CNC(=O)N2)ccc1OC` (stereo not given), for which the Potency result is “inactive”.

In the case of `O=C(O)C1=CCCNC1`, the Potency result was “inactive”.

For the compound `CCCCOC(=O)NS(=O)(=O)c1sc(CC(C)C)cc1-c1ccc(Cn2c(CC)nc3c(C)cc(C)nc32)cc1`, the Potency entry is “inactive”.

Take `NC(=O)c1ccccc1`: the Potency result was “inactive”.

As to `COc1ccc(CCN(C)CCc2ccc(OC)c(OC)c2)cc1OC`, the Potency entry was “inactive”.

For `c1ccc(C2CN3CCSC3=N2)cc1` (stereo not given), the Potency entry was “inactive”.

On to `NC1CONC1=O` (stereo not given), for which the Potency entry was “inactive”.

On to `CC[C@H](NC(=O)c1c(C)c(-c2ccccc2)nc2ccccc12)c1ccccc1`, for which the Potency result was “inactive”.

Regarding `C=CC1(C)CC(=O)C2(O)C(C)(O1)C(OC(C)=O)C(O)C1C(C)(C)CCC(O)C12C` (stereo not given), the Potency entry was “inactive”.

As for `CN1CC(O)C(O)C(O)C1CO` (stereo not given), the Potency result is “inactive”.

As for `CCCCCCCCCCCCCCCCCCOC[C@H](COP(=O)([O-])OCC[N+](C)(C)C)OC`, the Potency entry is “inactive”.

These data come from PubChem BioAssay (NCATS).
